Screening data: PubChem, National Center for Advancing Translational Sciences (NCATS)
Sampled rows, rich in hits. Any-hit rate of the full collection: about 1.4%.
N370S GC mod = N370S glucocerebrosidase modulation, Gaucher chaperone candidate. N370S GC spleen homogenate, 4MU-glucoside fluorescence. 330,000 compounds, 0.092% hits. P04062. Potency, µM (series often up to 59.4 µM), for the others: at the top dose activity change, negative = inhibition, hits mostly inhibitors;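 further: potency means the concentration at half of the fitted maximal effect; 0% = full enzyme activity and -100% = no enzyme basal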
TrxR1 substrate = rat thioredoxin reductase 1 substrate activity | O89049 | AID 588456 | 390,000 compounds, 0.01% hits | Potency, µM (doses to about 114 µM), inactives show top-dose activity change, negative = substrate turnover | purified TrxR1 substrate turnover, NADPH consumption readout; further: potency means the concentration at half of the fitted maximal effect; on the % scale 0 is the no-effect control and ±100 the full control effect; nearly all actives have a fitted effect of over 50% in size
Target sequence (O89049 whole entry, looked up): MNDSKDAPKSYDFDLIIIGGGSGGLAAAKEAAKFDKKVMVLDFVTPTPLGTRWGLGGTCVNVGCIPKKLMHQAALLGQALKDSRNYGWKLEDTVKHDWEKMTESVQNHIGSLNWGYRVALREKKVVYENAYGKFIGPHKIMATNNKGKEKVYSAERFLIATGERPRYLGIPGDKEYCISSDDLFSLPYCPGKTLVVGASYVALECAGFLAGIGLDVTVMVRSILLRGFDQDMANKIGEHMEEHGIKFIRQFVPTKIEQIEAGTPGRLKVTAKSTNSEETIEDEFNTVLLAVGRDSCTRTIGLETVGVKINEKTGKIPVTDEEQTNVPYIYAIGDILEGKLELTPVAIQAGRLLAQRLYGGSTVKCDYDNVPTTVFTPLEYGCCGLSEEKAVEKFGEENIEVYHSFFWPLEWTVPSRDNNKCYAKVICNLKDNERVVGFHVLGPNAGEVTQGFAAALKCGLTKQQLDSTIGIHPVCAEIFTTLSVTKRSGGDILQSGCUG
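Rat TrxR1, dispensed at 90 nM, was prereduced with 400 uM NADPH (final) for 5 min at ~22 deg C, then incubated with compound 15 min before 400 uM selenite. A first-read NADPH fluorescence drop versus no-compound background flagged substrates.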
A-T KAP1 phos = candidate therapy for ataxia-telangiectasia | Potency, µM (doses to about 57.5 µM), inactives show top-dose activation, most hits filed as activators | F2112 A-T fibroblasts, KAP-1 phosphorylation AlphaLISA; neocarzinostatin DNA damage 30 min before lysis | 320,000 compounds, 0.19% hits; further: potency means the concentration at half of the fitted maximal effect; % of control where 0% means no effect; nearly all actives have a fitted effect of over 45% in size
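hTERT-immortalized A-T patient fibroblasts (F2112), 500 cells/well in OPTI-MEM, 1% FBS, got compounds for 60 min, then NCS for 30 min at 37C. Lysates were then assayed for phospho-KAP-1 by AlphaLISA (anti-pKAP1 donor, anti-KAP1 acceptor beads), 6 hr at 25C.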
Akt phos inh = blocks phosphorylation of Akt; Neuro2A IGF-stimulated pAkt S473 HTRF, 20 min; stronger effect = lower value; 360,000 compounds, 0.32% hits; activity change, % for hits at 50 µM; in the data active means activity change below about -80%; inconclusive means mostly about -51% to -80%; further: on the % scale 0 is the no-effect control and ±100 the full control effect
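Neuro2A cells in DMEM with 0.5% FBS, overnight at 37 deg C, given compound at single 50 µM final, then IGF (6 nM final) for 20 min at 37 deg C. Lysed; phospho-Akt Ser473 by HTRF after 24 h, 665/615 ratio.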
rTrxR1 inhibitor = inhibitors of rat thioredoxin reductase 1. recombinant rTrxR1, NADPH fluorescence consumption, selenite substrate. Potency, µM (top dose mostly 114 µM), without a hit: at the top dose activity change, negative = inhibition, most hits filed as inhibitors. 390,000 compounds, 1% hits; further: potency means the concentration at half of the fitted maximal effect; on the % scale 0 is the no-effect control and ±100 the full control effect; nearly all actives have a fitted effect of over 65% in size
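Rat TrxR1 (90 nM in the dispensed reagent) was pre-reduced with 400 uM NADPH for 5 min at room temperature, then incubated with compound for 15 min. After 400 uM selenite was added, NADPH fluorescence (Ex 340/Em 450 nm) was followed for 8 min.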
Pin1 inh = blocks the human prolyl isomerase Pin1; AID 504891; Pin1 FP peptide displacement, HiFluor488, 10 min; 390,000 compounds, 0.009% hits; Potency, µM (titrated, usually from 115 µM), for inactives: at the highest dose activity, negative = inhibition, usual class: inhibitors; active means well fitted inhibition curve with a large enough effect in the polarisation, with a control signal flat, not every such curve was filed as active; inconclusive means small, poorly fitted or top-dose-only effect, or effect the other way, or a change in a side signal; inactive means no such curve, though single readings can be large or run the other way; the % refers to the polarisation; further: potency means the concentration at half of the fitted maximal effect; on the % scale 0 is the no-effect control and ±100 the full control effect
Target sequence (Q13526 whole entry, looked up): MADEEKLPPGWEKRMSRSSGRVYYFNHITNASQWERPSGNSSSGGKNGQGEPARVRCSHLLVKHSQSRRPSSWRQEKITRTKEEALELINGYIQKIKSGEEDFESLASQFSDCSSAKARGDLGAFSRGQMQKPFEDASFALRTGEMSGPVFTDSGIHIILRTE
* marks the source's active call; other numbers are inactive results; i = inactive; u = inconclusive; x = no result shown; [ ] = remark or other dose. Unless noted, the call rests on the fitted dose curve; in most records, active means well fitted curve in the direction sought with a large enough effect; inconclusive means small, poorly fitted or top-dose-only effect, or another doubt; inactive means no such curve, though single readings can be large; an effect the other way counts as inactive or inconclusive.

SMILES	N370S GC mod	TrxR1 substrate	A-T KAP1 phos	Akt phos inh	rTrxR1 inhibitor	Pin1 inh
Cc1cc(C)cc(C(=O)N2CC(=O)Nc3ccccc32)c1	6%	-2%	5%	i	-5%	3%
Cc1ccsc1CNc1ncnc2ccc(-c3ccc4c(c3)OCO4)cc12	x	x	x	x	x	25%
CN(C)c1ccc(C=c2c3ccccc3n3c2c2ccccc2[n+]3C)cc1	x	-19%	x	i	32µM*	9%
O=C(O)c1ccc(-c2ccc3cc(C45CC6CC(CC(C6)C4)C5)c(O)cc3c2)cc1	-8%	x	x	x	x	x
O=C(c1cccs1)N1CCN(Cc2ccccn2)CC1	-3%	3%[57.1 µM]	13%	i	15%[57.1 µM]	-12%
Cc1ccc(Cl)cc1Nc1nc2ccccc2c2nncn12	x	5%	x	x	11%	6%
Cc1cc(NC(=O)CSc2nnc(COc3ccccc3)o2)no1	-19%	8%[57.1 µM]	-1%	-127%*	7%[57.1 µM]	6%
Cc1ccc(Nc2nc(N)c([N+](=O)[O-])c(N3CCC(C)CC3)n2)cc1C	17%	1%	32µM*	i	3%	-3%
Cc1cccc(/C=C/c2cccs2)n1	x	1%	x	x	-7%	x
COc1ccc(C(=O)Nc2cc(C(=O)c3ccccc3)c(C)oc2=O)cc1	-6%	-3%	36%	i	11µM*	14%
CCNc1nc(N)nc(Oc2ccc(C(=O)OC)cc2)n1	1%	10%	2%	-95%*	19%	0%
CC(C)(C)OC(=O)Cc1nnc(CNC(=O)c2ccccc2)s1	x	x	x	x	x	0%
O=C(N/N=C\C=C\c1ccc([N+](=O)[O-])o1)c1cccs1	-22%	-3%	14%	i	7.9µM*	u
Cc1cc(N2C(=O)c3ccccc3C2=O)n[nH]1	x	x	x	x	x	-6%
c1nc(NCc2ccoc2)c2cc(-c3ccc4c(c3)OCO4)ccc2n1	x	x	x	x	x	13%
Cc1nn(-c2ccc(Cl)cc2)c2[nH]c(=O)c(CNCc3ccc4c(c3)OCO4)cc12	-19%	-2%	-6%	i	22µM*	1%
CCCCCCc1ccc(OC(=O)c2ccncc2)cc1	-3%	-4%	-11%	i	20%	2%
COc1ccc(N/N=C(/Oc2ccc([N+](=O)[O-])cc2)C(C)=O)cc1	-1%	-10%	0%	-114%*	-9%	-2%
COc1ccccc1OCCn1c(CCNC(=O)C2CCCCC2)nc2ccccc21	x	8%[0.0914 µM]	x	x	11%	-1%
CC(Cc1cccs1)NC(=O)Nc1ccc(Cl)c(Cl)c1 (stereo not given)	5%	-7%	x	-103%*	3%	u
COc1ccc(-n2ncc(C(=O)N3CCN(c4cc(C)ccc4C)CC3)c2C2CCN(C(=O)OC(C)(C)C)CC2)cc1	x	1%	x	x	18%	-2%
N#CN1CCC(NC(=O)c2ccc(C(F)(F)F)cc2)CC1	x	x	x	x	x	-2%
CCn1c(CSc2nc3ccccc3s2)nnc1SCC(=O)c1ccc2c(c1)OCCO2	7%[2.35 µM]	-11%	8%	-108%*	-8%	39%
CC1=C(C(=O)OCC2CCCO2)C(c2ccc(Cl)c(Cl)c2)NC(=O)N1 (stereo not given)	15%	-6%[57.1 µM]	17%	i	-3%[57.1 µM]	-10%
C=CCc1ccc(OCC(O)CN2CCN(c3ccccc3)CC2)c(OC)c1 (stereo not given)	-26%	-2%	20µM*	i	-1%	-1%
SMILES	N370S GC mod	TrxR1 substrate	A-T KAP1 phos	Akt phos inh	rTrxR1 inhibitor	Pin1 inh
Cc1ccc(/C=C/C(=O)N2CCN(S(=O)(=O)c3ccc(C)c(C)c3)CC2)o1	3%	-3%	-7%	i	18µM*	33%
Cc1ccc(CCNC(=O)CS(=O)Cc2nc(-c3cccs3)oc2C)cc1 (stereo not given)	0%	-2%	-7%	i	14µM*	4%
O=C1Cc2ccccc2Sc2ccccc21	2%	-12%	3%	i	20%[57.1 µM]	10%
CC1=C(C(=O)OCC2CCCO2)C(c2ccccc2Cl)NC(=O)N1 (stereo not given)	1%	3%	2%	-99%*	8%	-2%
COc1ccc(CN(Cc2ccccc2)C(=O)c2ccccc2O)cc1COc1ccc(NC(C)=O)cc1	x	x	x	x	x	17%
O=C(NC(=S)N1CCCc2ccccc21)c1ccccc1	x	8%[57.1 µM]	10%	-114%*	-7%[57.1 µM]	-5%
COc1ccc(-n2cnc3c(c2=N)C(c2cccc(OC)c2)c2c(ccc4ccccc24)O3)cc1 (stereo not given)	x	x	x	x	x	15%
Cc1ccc2c(C)ccnc2c1	x	3%	x	x	-10%	x
O=C(O)c1ccc2c3c(ncnc13)-c1ccccc1C2=O	4%	-13%	22%	i	10µM*	u
Cc1ccc2cc(CN(Cc3nnnn3Cc3ccco3)CC3CCCO3)c(=O)[nH]c2c1C (stereo not given)	-10%	-6%	1%	i	25µM*	u
Cc1[nH]n(-c2ncc(-c3ccccc3)s2)c(=O)c1C(c1ccc(Cl)cc1)C(C#N)C#N (stereo not given)	-4%	-8%	1%	i	22µM*	u
O=C1CCC(=O)N1c1nc2n(n1)C(c1ccccc1)C=C(c1ccc(Br)cc1)N2 (stereo not given)	-8%	0%	1%	i	71µM*	u
O=C1CC(N2CCC(c3nc4ccccc4o3)CC2)C(=O)N1c1ccc(Cl)c(C(F)(F)F)c1 (stereo not given)	6%	1%	-11%	i	18µM*	1%
CC1CC(C)CN(c2oc(-c3ccc(OCc4ccccc4Cl)cc3)nc2C#N)C1 (stereo not given)	x	13%[0.0914 µM]	x	x	-1%	5%
COc1ccc(S(=O)(=O)NCc2ccc3c(c2)CCN3C(=O)c2ccc(C)cc2)cc1Cl	x	0%[57.1 µM]	x	x	14%[57.1 µM]	44%
Cc1nn(CCC(=O)Nc2cc(F)ccc2F)c(=O)c2nn(-c3ccccc3)c(C)c12	x	-2%	x	x	15%	5%
Cc1ccc(C(=O)c2c(C)oc3c2C(=O)C(=O)c2ccccc2-3)cc1	7%	u	u	i	22%[57.1 µM]	-5%
CCCNc1nc(N)nc(-c2cc(Cl)ccc2OC)n1	-3%	-9%[57.1 µM]	4%	-102%*	7%[57.1 µM]	-2%
O=C(/C=C/c1c(Cl)cccc1Cl)N1CCN(c2ncccn2)CC1	17%	2%[57.1 µM]	4%	i	7%[57.1 µM]	-9%
COC(=O)c1cc(Br)ccc1NC(=O)Nc1ccc(C)cc1	x	-1%	x	-115%*	6%	5%
CCn1nc([N+](=O)[O-])c(C(C#N)c2nc3ccccc3n2C)c(Cl)c1=O (stereo not given)	0%	-11%	-5%	i	u	-6%
